Out of some 330,000 compounds screened, about 4,600 (1.4%) were called active. The full list was thinned out, with actives kept by preference. Unmarked numbers belong to inactive results.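 Rule for the calls: active = inhibition of 40% or more at the single tested concentration; inactive = the rest.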
Assay: wild-type TIM10 yeast growth inhibition – luminescence, uHTS, counter-screen for tim10-1 yeast inhibitor project, primary screen (AID 463195);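 note: wild-type TIM10 isogenic control strain grown at permissive 25 °C; 0% = DMSO yeast wells and 100% = minimal medium wells without yeast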
Details: S. cerevisiae TIM10 strain growth, BacTiter-Glo luminescence, 24 h; at 10 µM; hits give high values

Row | Compound | inhibition
1 | O=C(NCc1ccc2c(c1)OCO2)c1sccc1Br | 9.81%
2 | O=C(NC1CC1)C(Cc1ccccc1)NS(=O)(=O)c1ccccc1F (stereo unspecified) | -6.34%
3 | COC(=O)c1ccc(Oc2nc(Nc3ccc(F)cc3)nc(N3CCCC3)n2)cc1 | -20.4%
4 | O=C(CSCc1ccccc1)Nc1ccccc1 | -3.8%
5 | Cc1cc(Cl)ccc1OCc1nc(-c2ccncc2)no1 | -5.93%
6 | Cc1ccc(C(=O)N2CC(=O)Nc3ccc(F)cc3C2c2ccc(F)cc2)cc1 (stereo unspecified) | 20.6%
7 | CCSC1=C(C#N)C(=O)n2c1cc1c2CCCC1 | 63% (active)
8 | Cc1cccc(-n2c(SCC(N)=O)nc3c(c2=O)C2(CCCCC2)Cc2ccccc2-3)c1 | 12.4%
9 | COc1cc(C(=O)NCC(=O)N2CC=C(c3ccccc3)CC2)cc(OC)c1OC | 20.4%
10 | O=C(Cc1ccccc1)NC(=S)Nc1ccc(N2CCCCC2)cc1 | 40.2% (active)
11 | NS(=O)(=O)c1ccc(CCNC(=S)Nc2ccc(S(N)(=O)=O)cc2)cc1 | 1.03%
12 | C=CCN(c1ccc(Cl)cc1)S(=O)(=O)c1cccc(C(=O)OCC(=O)N(C)C)c1 | -12.8%
13 | FC(F)(F)C1CCCN(c2nsc3ccccc23)C1 (stereo unspecified) | 2.15%
14 | CCCN1CCn2c3c(c4cc(Br)ccc42)CCCC31 (stereo unspecified) | 6.43%
15 | COc1ccccc1-c1nnc(-c2ccc(F)cc2)o1 | 14.8%
16 | COc1ccccc1C1=CC(=O)C[C@H](c2ccc(F)cc2)C1 | -15.1%
17 | Cc1cc(C)n(C(=O)c2ccc(S(=O)(=O)N3CCCC3)cc2)n1 | 3.81%
18 | COc1ccc(-c2cc(C3CCN(c4ncccc4[N+](=O)[O-])CC3)[nH]n2)cc1 | 33%
19 | N#C/C(=C(\O)C(F)(F)F)c1nnc2n1CCCCC2 | -10.3%
20 | CC1CN(C(=S)Nc2ccc(S(N)(=O)=O)cc2)CC(C)O1 (stereo unspecified) | 2.19%
21 | CC(=O)Nc1ccc(S(=O)(=O)N(C)CC(=O)NCCC2=CCCCC2)cc1 | 3.82%
22 | O=C(Nc1cccc(-n2cnnn2)c1)c1cccnc1 | 5.34%
23 | COc1ccc(Nc2nc(N)nc(CSC(=S)N3CCC(C)CC3)n2)cc1 | 44.5% (active)
24 | CCn1nc(C)c(CNC(=O)C2CCC(=O)N(Cc3cccc(F)c3)C2)c1C (stereo unspecified) | -0.612%

Row | Compound | inhibition
25 | O=S(=O)(Nc1cccc(Oc2ccc(Cl)cc2)n1)c1ccc(F)cc1 | 37.9%
26 | N/C(Cc1ccc([N+](=O)[O-])cc1)=N\OC(=O)C1CCCCC1 | 56% (active)
27 | COC(C[C@@H]1O[C@@H]1C(=O)[C@H](C)OCc1ccccc1)OC | -11%
28 | O=[N+]([O-])c1ccccc1S(=O)(=O)Nc1cccc2cccnc12 | 44.6% (active)
29 | Cc1ccc(S(=O)(=O)N2CCOCC2)cc1C(=O)NC(=S)N(Cc1ccccc1)C(C)C | 15.5%
30 | Cc1ccc(-n2cnc3ncnc(-c4ccccc4)c32)cc1 | -13%
31 | Cc1csc(=O)n1CC(=O)Nc1ccc(S(C)(=O)=O)cc1 | -3.37%
32 | Cc1ccc(-c2noc(CCC(=O)Nc3ccccc3N3CCN(C)CC3)n2)cc1 | 10.4%
33 | Cc1nc(-c2ccc(NC(=O)c3cccs3)cc2)cs1 | 49.5% (active)
34 | CC(=O)c1ccc(NC(=S)N(Cc2ccccc2)C(C)C2CC2)cc1 (stereo unspecified) | 12.5%
35 | CCN(CC)C(=O)[C@H]1C[C@H](CC(=O)NCC23CC4CC(CC(C4)C2)C3)C(=O)N2CCc3c([nH]c4cc(CCC(=O)N(C)C)ccc34)[C@]12C | 6.94%
36 | C[C@H]1CN([C@@H](C)CO)C(=O)Cc2cc(NS(C)(=O)=O)ccc2O[C@@H]1CN(C)CC1CC1 | -6.97%
37 | O=C(NCc1ccc2c(c1)OCO2)c1c(O)nc2sccn2c1=O | 45% (active)
38 | Cn1cc(CCC(=O)NC2CC2)c2ccccc21 | 4.31%
39 | Cc1cccc(NC(=O)CCn2c(=O)oc3ccccc32)c1 | -10%
40 | O=C1Nc2c(Br)cc(Br)cc2C1(O)N1CCOCC1 (stereo unspecified) | 12.1%
41 | C=CCSC(CC)(CC)C(N)=O | 2.57%
42 | O=c1c(/C=N/O)coc2ccc(Cl)cc12 | -3.79%
43 | NS(=O)(=O)c1ccc(NC(=S)Nc2ccc(Br)c(Cl)c2)cc1 | 42.9% (active)
44 | Cc1cc(Cl)nc(NC(=O)Nc2cccc(Cl)c2)n1 | 3.22%
45 | c1ccc2c(NCC3CCCO3)nc(-c3ccncc3)nc2c1 (stereo unspecified) | 19.5%
46 | CC1=NN(C(N)=S)C(=O)C1N=Nc1cc(Cl)ccc1Cl (stereo unspecified) | 28.1%
47 | O=C1CC(N2CCN(c3ccc(F)cc3)CC2)C(=O)N1c1ccccc1 (stereo unspecified) | -7.52%
48 | CC(C)n1c(O)c(N=Nc2ccccn2)c2ccccc21 | 3.1%

Row | Compound | inhibition
49 | Cc1cc(NCc2ccco2)n2c(nc3ccccc32)c1C#N | -0.142%
50 | O=S(=O)(NC1CC1)c1ccc2c3c(cccc13)CC2 | 18.4%
51 | CSC1=NCCN1C(=O)Cc1cccc2ccccc12 | 4.36%
52 | CN(CC(=O)Nc1ccc(Cl)cc1)C(=O)CNC(=O)c1ccc2ccccc2c1 | -7.81%
53 | CN(C)C(=O)CCc1ccc2c3c([nH]c2c1)[C@]1(CCc2ccccc2)[C@@H](C(=O)N2CCCCC2)C[C@H](CC(=O)NCCC2=CCCCC2)C(=O)N1CC3 | -1.38%
54 | CCN(CC(=O)NC(C)C)C(=O)CCNC(=O)c1ccc(Cl)cc1 | 10.6%
55 | Cc1c(NC(=O)C(C)OC(=O)c2c3c(nc4ccccc24)CCC(C)C3)c(=O)n(-c2ccccc2)n1C (stereo unspecified) | -6.65%
56 | CC(=O)c1cnc(-c2ccccc2)s1 | 12.3%
57 | CSc1ccccc1-c1nnc(-c2ccc(Cl)cc2)o1 | 8.43%
58 | Cc1c(CNCCc2ccccc2)c(C(=O)O)c(C)n1-c1ccccc1 | -4.69%
59 | CCOc1ccc2nc(N(CCCN(C)C)C(=O)c3ccc(C(=O)c4ccccc4)cc3)sc2c1 | 11.2%
60 | O=C(Nc1ccc2oc(-c3ccccc3F)nc2c1)c1ccco1 | 67.2% (active)
61 | CCc1cc(C(N)=O)c(NC(=O)c2ccc(OC)cc2)s1 | 48.7% (active)
62 | Cc1[nH]c(=O)c(C(=O)/C=C/c2ccccc2)c2c1CCCC2 | 45% (active)
63 | CCc1cc(C(=O)c2ccc(OC)cc2)c(NC(=O)CN2CCN(C)CC2)s1 | 14.6%
64 | O=C(COC(=O)c1ccc([N+](=O)[O-])cc1Cl)NC(=O)c1ccccc1 | -3.01%
65 | CC(=O)Cc1nsc(NC(=O)c2ccc(COc3ccc(C)cc3)o2)n1 | 20.8%
66 | C=CCSc1nnc(N2C(=O)C(O)=C(C(=O)c3ccco3)C2c2ccc(F)cc2)s1 (stereo unspecified) | 1.92%
67 | O=C(Nc1cccc(S(=O)(=O)N2CCCC2)c1)c1cncc(Br)c1 | 97% (active)
68 | O=[N+]([O-])c1ccccc1/C=C/CN1CCC(O)CC1 | -13.6%
69 | COCCNc1nc(-n2nc(C)cc2C)nc2sc3c(c12)CCCC3 | 26.3%
70 | C=CC[C@H](CC(=O)OC(C)(C)C)C(=O)OC[C@H]1CCCN1C(=O)[C@H](CC=C)CC(=O)N(CCO)Cc1ccccc1 | 4.94%
71 | O=C(Nc1ccc([N+](=O)[O-])cc1)C1CC12CCC2 (stereo unspecified) | 14.3%
72 | CCN1/C(=C\c2ccc3ccccc3[n+]2CC)Sc2cc(C)ccc21 | 78.3% (active)

Row | Compound | inhibition
73 | CC(=O)N1CCN(CC(=O)Nc2ccc(C)c(F)c2)CC1 | -1.66%
74 | CN(C)CCCN(C(=O)c1ccc(S(=O)(=O)N2CCCc3ccccc32)cc1)c1nc2ccc(F)cc2s1 | 40.9% (active)
75 | CCN1C(=NCC(C)C)N[C@@H](CCc2ccccc2)[C@H](C(=O)NCC(C)C)[C@H]1C | -3.76%
76 | CC1(c2ccccc2)CC(C)(C)N(C(=O)c2cc([N+](=O)[O-])cc([N+](=O)[O-])c2)c2ccccc21 (stereo unspecified) | -3.92%
77 | COc1ccc(S(=O)(=O)N2CCN(C(C)C(=O)Nc3ccc(C(C)C)cc3)CC2)cc1 (stereo unspecified) | 44.9% (active)
78 | Cc1onc(C(=O)Nc2ccc3c(c2)OCO3)c1[N+](=O)[O-] | -7.9%
79 | O=C1c2ccccc2S(=O)(=O)c2cc(N3CCN(c4ccccn4)CC3)ccc21 | -6.37%
80 | COc1cccc(N2CC(NS(=O)(=O)c3ccc(Cl)cc3)CC2=O)c1 (stereo unspecified) | -3.31%
81 | CC(Oc1cccc(NC(=O)c2cccs2)c1)C(=O)c1ccccc1 (stereo unspecified) | 8.87%
82 | Cc1ccccc1N(C(=O)Cc1cccs1)C(C(=O)NC1CCCCC1)c1cn(C)nc1C (stereo unspecified) | 18.5%
83 | COCCNC(=O)/C(C#N)=C/c1cccc(OCc2ccccc2)c1 | 55.7% (active)
84 | O=C(OCCO)c1cc(Cl)c(C(=O)OCCO)cc1Cl | -2.48%
85 | CCCS(=O)(=O)N1CCN=C1SCc1cccc(F)c1 | -11.5%
86 | Cc1ccccc1S(=O)(=O)Cc1ccc(C(=O)NCCN2CCCCC2C)o1 (stereo unspecified) | -4.28%
87 | Cc1ccc(C(=O)Nc2ccc(C)c(S(=O)(=O)N(C)C)c2)s1 | 10.9%
88 | CN(CC(=O)Nc1ccc(OC(F)F)cc1)S(=O)(=O)/C=C/c1ccccc1 | 15.2%
89 | Cc1cc2cc(CNC(=O)c3cccs3)ccc2[nH]1 | -0.032%
90 | O=C1c2ccccc2C(=O)N1CC1c2ccccc2CCN1S(=O)(=O)c1ccccc1 (stereo unspecified) | 40.3% (active)
91 | Cc1ccc(N(CC(=O)NCC2CCCO2)C(=O)CNS(=O)(=O)c2ccc(Cl)cc2)cc1 (stereo unspecified) | 11.1%
92 | CS(=O)(=O)c1sc2nc(-c3ccccc3)cc(-c3ccccc3)c2c1N | 46.7% (active)
93 | N/C(=N\OC(=O)Cc1ccccc1[N+](=O)[O-])c1ccc(Br)cc1 | 57.9% (active)
94 | O=C(CCCN1CCc2[nH]c3ccc(F)cc3c2C1)c1ccc(F)cc1 | 14.8%
95 | O=C(CCNC(=O)c1ccc(Br)cc1)NCCCc1ccccc1 | -4.58%
96 | Cc1ccc(F)cc1NC(=O)N1CCCN(c2ccc(C(F)(F)F)cn2)CC1 | 21.2%

From PubChem BioAssay AID463195 (Sanford-Burnham Center for Chemical Genomics, 2010)
